# Data from PubChem BioAssay AID624263 (National Center for Advancing Translational Sciences (NCATS), 2012).
# The campaign covered roughly 410,000 compounds. About 820 (0.2%) were called active. About 2% were inconclusive and are not listed. This is one part of a sample in which actives are shown more often than they occur. Calls follow the shape of the dose curve; as a rule, active = well fitted activation curve with a large enough effect; inconclusive = small, poorly fitted or top-dose-only effect; inactive = flat fitted curve, though single readings scatter; cell line not stated here.
# Assay: A Quantitative High throughput Screen to Identify Chemical Modulators of PINK1 Expression; also: nearly all actives have a fitted effect of over 65% in size; as to activation (PINK1 increase): % of control where 0% means no effect
# Conditions: PINK1 immunofluorescence, high-content cytometry, 24 h; series mostly up to 76.6 µM; activation (PINK1 increase): at the top concentration
# Excerpt: The overall goal of this project is to develop new tools for understanding and treating the mitochondrial basis for neurodegenerative disease such as Parkinson's disease (PD). The PINK1 campaign was developed from recent data pointing towards mitochondrial dysfunction as a major contributor to dopaminergic neuron loss. The discovery of PINK1/Parkin mediated mitophagy has highlighted the potential for mitochondrial quality control as a novel target for therapeutic intervention. […] A second aim of this project is the development of chemical probes to study the mechanics of mitochondrial quality control. As the PINK1/Parkin mitophagy pathway is a relative recent discovery, no specific chemical probes are available that modulate the process. Presently, only crude tools that cause nonspecific mitochondrial damage are available. To advance the understanding of mitophagy, specific, well characterized chemicals that target various steps of mitophagy regulation need to be developed. New chemical probes may have the ability to dynamically manipulate mitophagy in model organisms such as rodents and zebrafish, advancing our understanding of the process in development and disease. This HTS campaign seeks to discover an activator of PINK1 expression by modulation at the level of post-translational processing.
# The PINK1 assay determines the amount and localization of PINK1 protein in a cell using a combination of immunofluorescence and cell staining. The goal of the assay is to determine small molecules that can increase the expression of Pink1 on or inside the cell's mitochondria (ideally without mitochondrial depolarization) using a stable cell line. Since PINK1 protein is rapidly degraded in un-perturbed cells, compounds that induce the enhancement of PINK1 protein expression are identified by determining PINK1 immunofluorescence in conjunction with a mitochondrial, cell, and nuclear marker post fixation. To facilitate rapid high content screening, the primary assay is run in a decision-based HTS mode where compound titration data collected by laser-scanning microplate cytometers is processed and only promising compound series are passed off for high content drill down.
# 1 Add cells to black, clear-bottom, low-base 1536-well plates 6 uL (250 cells/well)
# 2 Incubate in TC incubator (12 hours)
# 3 Pin compounds or DMSO controls 23 nL (5 concentrations per compound set)
# 4 Dispense CCCP to control columns
# 5 Incubate in TC incubator 24 hours
# 6 Aspirate media and fix cells (5 uL of fixative containing nuclear dye)
# 7 Incubate 15 minutes at RT
# 8 Wash in PBSTween (12 uL/well)
# 9 Wash in PBSTriton (12 uL/well)
# 10 Aspirate wash and add Blocking buffer (4 uL/well)
# 12 Aspirate block and add primary antibodies 3.5 (uL/well)
# 13 Incubate 12 hours at 10 degrees C
# 14 Wash in PBSTween-20 two times (12 uL/well)
# 15 Aspirate wash and add secondary antibodies (12 uL/well)
# 17 Wash in PBSTween (12 uL/well)
# 18 Wash in PBSTween with cell stain (12 uL/well)
# 19 Read plates on Acumen EX3 and determine Wells2Cells coordinates
# Potency is read from the fitted curve at half-maximal effect.
SMILES,Potency,activation (PINK1 increase)
COc1ccc(F)c(CN2CCC3(CCC(CNC(=O)c4ccn(C)n4)O3)CC2)c1 (configuration not stated),,-0.704% (inactive)
CCOc1ccc2c(c1)cc(CN(C(=O)CC)C1CCCCC1)c1nnnn12,,-2.48% (inactive)
Cc1oc(-c2cccc(NC(=O)c3ccccc3)c2)nc1CNC(=O)c1cnc2ccccn2c1=O,,0.787% (inactive)
CC(C)C(=O)NC(C)c1nnc2n1CCN(Cc1cccc3ncccc13)CC2 (configuration not stated),,-0.848% (inactive)
CC(C)N1C[C@@H](NCc2ccccc2O)C[C@H]1C(=O)N1CCN(c2cccc(C(F)(F)F)c2)CC1,,-0.16% (inactive)
Cc1ccc2c(C)nc(N3CCCC(C(=O)NC(C)(C)CO)C3)nc2c1 (configuration not stated),,-0.708% (inactive)
CCC1(C2CCN(Cc3cccnc3)CC2)NC(=O)N(CC2COc3ccccc3O2)C1=O (configuration not stated),,-0.0745% (inactive)
Cc1cnc(C(=O)N2CCOc3ccc(CN4CCCC(C(=O)c5cccnc5)C4)cc3C2)[nH]1 (configuration not stated),,-0.535% (inactive)
CC(C)(C(=O)NO)c1ccccc1,,0.961% (inactive)
N#C/C(=C/c1ccc(N2CCCCC2)o1)C(=O)NCCc1c[nH]c2ccccc12,11.2 µM (active),
CS(=O)(=O)c1ccccc1C(=O)Nc1ccc2sccc2c1,,1.33% (inactive)
COc1ccccc1CNc1cc(-c2ccccc2CN(C)C)ncn1,,0.0313% (inactive)
CCOc1ccc(S(=O)(=O)N2CCN(C(=S)NCC3CCCO3)CC2)cc1 (configuration not stated),,1.31% (inactive)
COc1ccc2oc(=O)c(-c3cn4c(n3)sc3cc(OC)ccc34)cc2c1,,2.47% (inactive)
CCOC(=O)N1CCC(N2CCOc3ccc(CN4CCC(O)(c5cccnc5)CC4)cc3C2)CC1,,0.385% (inactive)
O=C(Nc1ccc([N+](=O)[O-])cc1)c1cnn2c1NC(=C1CC1)C=C2C(F)F,,-0.0813% (inactive)
COc1ccccc1C1CN(Cc2ccccc2O)Cc2ccccc2O1 (configuration not stated),,0.0982% (inactive)
COc1ccccc1-c1ccnc(-n2ncc(C(=O)NCCc3ccncc3)c2C)n1,,1.69% (inactive)
COc1ccccc1C(=O)N[C@@H]1c2ccccc2C2(CCN(Cc3nc(C(C)C)cs3)CC2)[C@H]1O,,-1.21% (inactive)
COc1ccccc1C(=O)N[C@@H]1c2ccccc2C2(CCN(C(=O)c3csnn3)CC2)[C@H]1OC,,-0.317% (inactive)
CCCCn1c(SCC(=O)N2CCOCC2)nc2c1c(=O)n(C)c(=O)n2C,,2.85% (inactive)

SMILES,Potency,activation (PINK1 increase)
COC(=O)c1ccccc1C(=O)NCc1nc(N2CCCC2)c2cccc(C)c2n1,,-0.339% (inactive)
CC(C)Cc1cc(C(=O)Nc2cc(Br)ccc2O)no1,44.7 µM (active),
CN(C)c1ccc(/C=C2\C=Cc3ccccc32)cc1Br,,2.66% (inactive)
Cc1ccc(C)c(NC(=O)C2CC(=O)N(C(C)C)C2)c1 (configuration not stated),,1.52% (inactive)
O=C(NNS(=O)(=O)c1ccc(F)cc1)c1ccc([N+](=O)[O-])cc1Cl,,1.65% (inactive)
CCOC(=O)c1c(NC(=O)/C=C/c2ccc(OC)cc2)sc2c1CCC(C)C2 (configuration not stated),,0.453% (inactive)
N#Cc1ccc(C(=O)Nc2nc(-c3cccs3)c(C(=O)C(F)(F)F)s2)cc1,6.31 µM (active),
COCCN1CCN(C(=O)c2sc3ncnc(NCC4CCCO4)c3c2C)CC1 (configuration not stated),,0.389% (inactive)
CCOC(=O)c1ccc(NC(=O)c2csc3c2CCCCC3)cc1,,3.73% (inactive)
O=c1c(-c2ccc(F)cc2)nc2cnc(N3CCOCC3)nc2n1-c1ccccc1,,0.858% (inactive)
CC(/C=C/c1ccco1)=N/NC(=O)C1COc2ccccc2O1 (configuration not stated),,9.76% (inactive)
COc1cc2nc(Cl)nc(NC3CC3)c2cc1OC,,1.67% (inactive)
C=COC(=O)N1CCN(/[N+]([O-])=N/Oc2ccc([N+](=O)[O-])cc2[N+](=O)[O-])CC1,,1.32% (inactive)
Cc1c(S(=O)(=O)O)oc2c1C(=O)C(=O)c1c-2ccc2c1CCCC2(C)C,,-0.627% (inactive)
CN(C)c1ccc(/C=C/c2sc3ccccc3[n+]2C)cc1,44.7 µM (active),
O=C(c1cc(C(F)(F)F)cc(C(F)(F)F)c1)N1CCC[C@@]2(CCN(c3ccccn3)C2)C1,,1.27% (inactive)
O=C(CSc1nc2ccccc2c(=O)n1CCCO)NC1CC1,,0.89% (inactive)
O=c1c2ccccc2nc2n1C1(CCCCC1)Cc1ccccc1-2,4.47 µM (active),
CCc1noc(C)c1C(=O)NCCN1Cc2cc(OC)ccc2OC(CC)C1 (configuration not stated),,-0.237% (inactive)
O=S(=O)(NCCCN1CCOCC1)c1ccc(F)c(Cl)c1,,4.27% (inactive)
O=C(CCN1Cc2ccccc2OC(c2ccccc2)C1)N[C@@H]1CS(=O)(=O)C[C@H]1O (some centres not stated),,-0.62% (inactive)

SMILES,Potency,activation (PINK1 increase)
O=[N+]([O-])c1ccc(NS(=O)(=O)c2ccccc2)c(Cl)c1,39.8 µM (active),
CO[C@H]1[C@H](NC(=O)C(C)C)c2ccccc2C12CCN(Cc1cnc(N(C)C)s1)CC2,,0.667% (inactive)
O=[N+]([O-])c1ccc(O)c(/C=N/Nc2ccccc2[N+](=O)[O-])c1,20 µM (active),
COC(=O)C1CCCCN1Cc1ccc2c(c1)CN(Cc1cc(OC)c3c(c1)OCO3)CCO2 (configuration not stated),,0.531% (inactive)
COc1ccccc1CNC(=O)C1CCN(S(=O)(=O)c2ccc3c(c2)OCCO3)CC1,,1.24% (inactive)
COc1cccc(CN2CCC3(CC2)c2ccccc2[C@@H](NC(=O)c2ccccc2OC)[C@@H]3O)c1,,2.04% (inactive)
CC(C)Oc1cc(F)ccc1-c1cc(C(=O)Nc2ccc(F)cc2)[nH]n1,,1.71% (inactive)
O=C(c1cccnc1)N1CCN(S(=O)(=O)c2cccs2)CC1,,0.0275% (inactive)
COc1ccccc1CNc1nc(-c2c(C)noc2C)nc2ccccc12,,2.49% (inactive)
Oc1c(Br)cccc1/C=N/Nc1c(F)c(F)c(F)c(F)c1F,39.8 µM (active),
O=C1COc2ccc(-c3csc(-c4ccc(Cl)cc4)n3)cc2N1,,5.95% (inactive)
O=C(CSc1nc2cc3c(cc2c(=O)n1CCC1=CCCCC1)OCO3)NCc1ccco1,,11.5% (inactive)
COc1ccccc1CNC(=O)C1CCN(C(=O)[C@@H]2Cc3ccccc3CN2)CC1,,-0.408% (inactive)
COc1ccc(-n2c(CNC(=O)c3cc(C(F)(F)F)ccc3Cl)nnc2SC)cc1,,-0.22% (inactive)
O=C(CCc1ccccc1)Nc1ccc(NC(=O)C2CCCCC2)nc1,,9.37% (inactive)
CC(C)S(=O)(=O)c1csc(NC(=O)Nc2ccc(Cl)cc2)c1Cl,15.8 µM (active),
COc1cc(=O)n2c(c1C(=O)NCc1ccco1)CCN(Cc1ccccc1)CC2,,-0.574% (inactive)
CCC(=O)Nc1cccc(NC(=O)CSc2nnc(-c3ccc(NS(C)(=O)=O)cc3)n2C)c1,,-1.24% (inactive)
COc1cccc(C(=O)Nc2ccc3oc(-c4ccc5ccccc5c4)nc3c2)c1,,-0.987% (inactive)
COc1ccccc1C1CN(CCNC(=O)C2=CCCC2)Cc2ccccc2O1 (configuration not stated),,2.63% (inactive)
